Experimental data reported in PubChem BioAssay (NCI).
About 79,000 compounds went through this panel and 15% of them were active in at least one assay; those are over-represented in the sample as a whole. The source made the active and inactive calls. Rule as the data show it: active = growth inhibition above about 70%; inactive = the rest.

Experiments:
[1] = NCI Yeast Anticancer Drug Screen. Data for the mec2-1 strain (AID 157); details: S. cerevisiae mec2-1 strain, active compounds read high
How it was run: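 mec2-1 yeast strain, carrying an alteration in DNA damage repair or cell cycle control, was exposed to compounds; growth inhibition was measured relative to vehicle-treated controls.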

[2] = NCI Yeast Anticancer Drug Screen. Data for the sgs1 mgt1 strain (AID 161);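 also: 0% = growth of cultures given vehicle only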; details: S. cerevisiae sgs1 mgt1 strain, active compounds read high
How it was run: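 Growth of a repair-deficient yeast mutant was monitored after compound treatment and expressed as inhibition relative to vehicle-treated cultures.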

[3] = NCI Yeast Anticancer Drug Screen. Data for the CLN2oe strain (AID 163);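 also: 0% = growth of vehicle-only control cultures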; details: S. cerevisiae CLN2oe strain, active compounds read high
How it was run: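 Yeast cells carrying a defined cell-cycle control alteration were exposed to test compounds. Growth inhibition was scored against vehicle-treated control cultures.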

[4] = NCI Yeast Anticancer Drug Screen. Data for the cln2 rad14 strain (AID 165);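 also: 0% = growth equal to vehicle treated cultures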; details: S. cerevisiae cln2 rad14 strain, active compounds read high
How it was run: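 Yeast carrying cln2 and rad14 alterations (cell cycle control and DNA damage repair) were exposed to compounds. Growth inhibition was measured against vehicle-treated controls.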

[5] = NCI Yeast Anticancer Drug Screen. Data for the bub3 strain (AID 167); details: S. cerevisiae bub3 mutant strain, active compounds read high
How it was run: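 Whole-cell yeast assay. The mutant strain was incubated with compounds, and growth inhibition was determined by comparison with vehicle-treated cells.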

[6] = NCI Yeast Anticancer Drug Screen. Data for the mlh1 strain (AID 171);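 also: 0% = growth of vehicle-treated control cultures of the same strain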; details: S. cerevisiae mlh1 strain growth inhibition, active compounds read high
How it was run: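 Yeast carrying a defined genetic alteration in DNA damage repair or cell cycle control were exposed to test compounds. Growth inhibition was measured relative to vehicle-treated controls.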

[7] = NCI Yeast Anticancer Drug Screen. Data for the sgs1 strain (AID 173);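 also: 0% = growth of vehicle-only control cultures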; details: S. cerevisiae sgs1 mutant, active compounds read high
How it was run: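 Yeast mutant strains carrying defined defects in DNA damage repair or cell cycle control were exposed to test compounds. Growth inhibition was scored against vehicle-treated controls.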

[8] = NCI Yeast Anticancer Drug Screen. Data for the mlh1 rad18 strain (AID 175); details: S. cerevisiae mlh1 rad18 strain growth inhibition, active compounds read high
How it was run: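 Growth inhibition of the yeast strain was measured after compound exposure and expressed relative to vehicle-treated controls. The strain carries defined defects in DNA damage repair.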

[9] = NCI Yeast Anticancer Drug Screen. Data for the rad18 strain (AID 177); details: S. cerevisiae rad18 mutant growth inhibition, active compounds read high
How it was run: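 Yeast carrying a defined DNA damage repair alteration were exposed to compounds. Growth inhibition was expressed relative to vehicle-treated controls.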

[10] = NCI Yeast Anticancer Drug Screen. Data for the wt1 strain (AID 149);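 also: 0% = growth of vehicle-treated wt1 cultures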; details: S. cerevisiae wt1 strain (SPY 50644) growth inhibition, active compounds read high
How it was run: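 Measured: growth of wt1 yeast under compound versus vehicle treatment, reported as inhibition.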

[11] = NCI Yeast Anticancer Drug Screen. Data for the rad50EPP+ strain (AID 151);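 also: 0% = growth of vehicle-treated control cultures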; details: S. cerevisiae rad50 mutant strain, active compounds read high
How it was run: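 Yeast strain carrying rad50 alteration (rad50EPP+) exposed to compounds; growth inhibition measured relative to vehicle-treated controls.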

[12] = NCI Yeast Anticancer Drug Screen. Data for the mgt1 strain (AID 153); details: S. cerevisiae mgt1 mutant growth inhibition, active compounds read high
How it was run: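 Yeast mgt1 strain (DNA repair/cell-cycle alteration panel) exposed to compounds; growth inhibition measured relative to vehicle-treated controls.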

[13] = NCI Yeast Anticancer Drug Screen. Data for the rad50 strain (AID 155);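 also: 0% = growth of vehicle-only cultures of the same strain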; details: S. cerevisiae rad50 strain growth inhibition, active compounds read high
How it was run: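 Growth of the mutant yeast was measured after compound exposure and referenced to vehicle-treated cultures.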

[14] = NCI Yeast Anticancer Drug Screen. Data for the wt2 strain (AID 169);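 also: 0% = growth of vehicle-treated yeast cultures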; details: S. cerevisiae wt2 strain growth inhibition, active compounds read high
How it was run: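 Yeast cells were exposed to test compounds, and growth inhibition was measured relative to vehicle-treated controls.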

[15] = at 5.0 µM (retest, dose inferred, filed as 0.5)
[16] = at 50.0 µM (retest, dose inferred, filed as 5.0)

Measured: growth inhibition

Cc1ccc(C(C)C)c(C(=C2C=CC(=[N+](C)C)C=C2)c2c(C(C)C)ccc(C)c2O)c1O
inactive: [2]; [15] 66% | [3]; at 1.2 µM 2% | [3]; at 3.7 µM 26% | [4]; [15] 51% | [5]; at 1.2 µM 3% | [5]; at 3.7 µM 8% | [5]; [15] 35% | [6]; at 1.2 µM 0% | [6]; at 3.7 µM 8% | [7]; at 1.2 µM 0% | [7]; at 3.7 µM 14% | [8]; [15] 63% | [9]; at 1.2 µM -2% | [9]; at 3.7 µM 25%
active: [1]; at 100.0 µM 88% | [2]; [16] 96% | [2]; at 50.0 µM 97.3% | [3]; at 11.0 µM 97% | [3]; at 33.0 µM 93% | [3]; at 100.0 µM 75% | [4]; [16] 94% | [4]; at 50.0 µM 95.2% | [5]; at 11.0 µM 97% | [5]; at 33.0 µM 93% | [5]; [16] 97% | [5]; at 50.0 µM 95.3% | [5]; at 100.0 µM 81% | [6]; at 11.0 µM 97% | [6]; at 33.0 µM 96% | [6]; at 100.0 µM 84% | [7]; at 11.0 µM 97% | [7]; at 33.0 µM 94% | [7]; at 100.0 µM 82% | [8]; [16] 94% | [8]; at 50.0 µM 96.9% | [9]; at 11.0 µM 98% | [9]; at 33.0 µM 95% | [9]; at 100.0 µM 80%

S=C1NC2=C(CSC/C2=C\c2ccc(Cl)cc2)C(c2ccc(Cl)cc2)N1 (stereo unspecified)
active: [10]; at 100.0 µM 76% | [12]; at 33.0 µM 72% | [12]; at 100.0 µM 82% | [13]; at 33.0 µM 74% | [13]; [16] 94% | [13]; at 50.0 µM 92.9% | [13]; at 100.0 µM 71% | [1]; [16] 95% | [1]; at 50.0 µM 83.7% | [1]; at 100.0 µM 77% | [2]; [16] 92% | [2]; at 50.0 µM 96.5% | [3]; at 100.0 µM 71% | [4]; [16] 92% | [4]; at 50.0 µM 95.2% | [5]; [16] 96% | [5]; at 50.0 µM 94.8% | [5]; at 100.0 µM 77% | [14]; at 100.0 µM 83% | [6]; at 33.0 µM 72% | [6]; at 100.0 µM 75% | [7]; at 33.0 µM 84% | [7]; at 100.0 µM 87% | [8]; [16] 96% | [8]; at 50.0 µM 90.7% | [9]; at 100.0 µM 73%
inactive: [10]; at 1.2 µM 8% | [10]; at 3.7 µM 19% | [10]; at 11.0 µM 24% | [10]; at 33.0 µM 61% | [11]; at 1.2 µM -3% | [11]; at 3.7 µM 12% | [11]; at 11.0 µM 12% | [11]; at 33.0 µM 16% | [11]; at 100.0 µM 9% | [12]; at 1.2 µM 29% | [12]; at 3.7 µM 31% | [12]; at 11.0 µM 44% | [13]; at 1.2 µM 20% | [13]; at 3.7 µM 42% | [13]; [15] -9% | [13]; at 11.0 µM 56% | [1]; at 1.2 µM 0% | [1]; at 3.7 µM -1% | [1]; [15] 5% | [1]; at 11.0 µM 24% | [1]; at 33.0 µM 61% | [2]; [15] 6% | [3]; at 1.2 µM -14% | [3]; at 3.7 µM 14% | [3]; at 11.0 µM 28% | [3]; at 33.0 µM 44% | [4]; [15] 11% | [5]; at 1.2 µM -39% | [5]; at 3.7 µM -7% | [5]; [15] -7% | [5]; at 11.0 µM 16% | [5]; at 33.0 µM 56% | [14]; at 1.2 µM 25% | [14]; at 3.7 µM 31% | [14]; at 11.0 µM 39% | [14]; at 33.0 µM 68% | [6]; at 1.2 µM 3% | [6]; at 3.7 µM 26% | [6]; at 11.0 µM 46% | [7]; at 1.2 µM 42% | [7]; at 3.7 µM 45% | [7]; at 11.0 µM 66% | [8]; [15] 16% | [9]; at 1.2 µM 15% | [9]; at 3.7 µM 25% | [9]; at 11.0 µM 28% | [9]; at 33.0 µM 63%
